Records with an inconclusive call do not appear. Where a call stands in place of a potency, no number is given. Activity calls are given as the source filed them. Calls follow the shape of the dose curve; as a rule, active = well fitted cell-killing curve with a large enough effect in the repeat runs; inconclusive = weak or mixed curves, or effect the other way; inactive = flat fitted curve, though single readings scatter.
Columns and labels:
[1] = cAMP Responsive Elements (CRE) small molecule antagonists, cell-based qHTS assay: qHTS cell viability counter screen (AID 2060913); details: CRE-bla HEK293T viability, CellTiter-Glo luminescence, 5 h; series mostly up to 92.4 µM; also: nearly all actives have a fitted effect of over 40% in size
Outline: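 CRE-bla HEK293T cells (2,000/well, 18 h) given compound plus NKH477 0.25 uM final for 3 h at 37C; viability counter-screen by CellTiter-Glo luminescence in same wells after 30 min.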

[2] = cAMP Responsive Elements (CRE) small molecule agonists, cell-based qHTS assay: qHTS cell viability counter screen (AID 2060914); details: CRE-bla HEK293T viability, CellTiter-Glo luminescence, 5 h; series mostly up to 92.4 µM;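 also: viability read after 3 h of compound exposure; nearly all actives have a fitted effect of over 50% in size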
Outline: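 Cytotoxicity counter screen multiplexed with the CRE-bla reporter assay in HEK 293T cells: 3 h compound exposure at 37 °C, followed by CellTiter-Glo luminescence measured in the same wells.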
Potency is read from the fitted curve at half-maximal effect.

Structure (SMILES) | Potency [1] | Potency [2]
Cc1cc(N)c(S(=O)(=O)O)cc1Cl | inactive | inactive
C[C@H]1C[C@H](O)c2ccsc2S1(=O)=O | inactive | inactive
NC(=O)/N=N/C(N)=O | inactive | inactive
C=CCCCCCCC=C | inactive | inactive
Clc1ccnc(Cl)n1 | inactive | inactive
Cc1cccc(C(=O)O)c1O | inactive | inactive
CC(O)Cn1cnc2c1c(=O)n(C)c(=O)n2C (configuration not stated) | inactive | inactive
Cc1ccc([N+](=O)[O-])c(N)c1 | inactive | inactive
[Cl][Sc]([Cl])[Cl] | inactive | inactive
Cc1ncsc1CCO | inactive | inactive
NC1CCN(c2nc3c(cc2F)c(=O)c(C(=O)O)cn3-c2ccc(F)cc2F)C1 (configuration not stated) | inactive | inactive
CC(=O)OC/C=C(/C)CCC=C(C)C | inactive | inactive
COc1cc(C(=O)N2CCCCCCC2)cc(OC)c1OC | inactive | inactive
CC(C)(C)c1ccc(CCC=O)cc1 | inactive | inactive
CCOC(=O)C(C)O (configuration not stated) | inactive | inactive
OCCOCC#CCOCCO | inactive | inactive
CCC(C)(CCC(C)C)C(=O)[O-].CCC(C)(CCC(C)C)C(=O)[O-].[Zn+2] (configuration not stated) | inactive | inactive
CC(=O)C(C)C | inactive | inactive
O=C(OCCOCCOC(=O)c1ccccc1)c1ccccc1 | inactive | inactive

Structure (SMILES) | Potency [1] | Potency [2]
CCCCOC(=O)COc1ccc(Cl)cc1Cl | inactive | inactive
CC(C)c1ccc(S(=O)(=O)O)cc1 | inactive | inactive
Cc1nc2ccc(Cl)cc2[nH]1 | inactive | inactive
CC1=CCC2CC1C2(C)C (configuration not stated) | inactive | inactive
F[Si-2](F)(F)(F)(F)F | inactive | inactive
CC(=O)Nc1ccc(/C=N/NC(N)=S)cc1 | inactive | inactive
COc1ccc2c(c1)c(CC(=O)OCC(=O)O)c(C)n2C(=O)c1ccc(Cl)cc1 | inactive | inactive
CN(C)[C@@H](CCOc1cccc2ccccc12)c1ccccc1 | inactive | inactive
CC1=NC(C)OC1C (configuration not stated) | inactive | inactive
O=C(O)c1cc(N=Nc2ccc(S(=O)(=O)Nc3ccccn3)cc2)ccc1O | inactive | inactive
C1COC1 | inactive | inactive
CC(=O)Oc1ccc(C2(c3ccc(OC(C)=O)cc3)C(=O)Nc3ccccc32)cc1 | inactive | inactive
Cc1cc(S(=O)(=O)O)ccc1N=Nc1c(O)ccc2ccccc12 | inactive | inactive
CC(O)c1ccccc1 (configuration not stated) | inactive | inactive
NNCCc1ccccc1 | inactive | inactive
O=C1CCCCCCCCCCCCCCO1 | inactive | inactive
Cc1c(C)c([N+](=O)[O-])c(C(C)(C)C)c([N+](=O)[O-])c1C | inactive | inactive
CC(CCc1ccccc1)NCC(O)c1ccc(O)c(C(N)=O)c1 (configuration not stated) | inactive | inactive
CCOC(=O)c1ccc(C)cc1 | inactive | inactive

Structure (SMILES) | Potency [1] | Potency [2]
Cc1cccc(OCCOc2cccc(C)c2)c1 | inactive | inactive
CC(C)(C)c1cc(CCC(=O)NCCCCCCNC(=O)CCc2cc(C(C)(C)C)c(O)c(C(C)(C)C)c2)cc(C(C)(C)C)c1O | inactive | inactive
CC(C)=CCCC(C)CCOC=O (configuration not stated) | inactive | inactive
CN1CCN(c2ccccc2/C=C2\SCCN(c3ccc(Cl)c(Cl)c3)C2=O)CC1 | inactive | inactive
CCCCCCCCOc1ccc(C(=O)c2ccccc2)c(O)c1 | inactive | inactive
Cc1c(F)cc2c(=O)c(C(=O)O)cn3c2c1CCC3C (configuration not stated) | inactive | inactive
Cc1ccc(Cl)c(N)c1Cl | inactive | inactive
COC(=O)NN | inactive | inactive
CCCCCCCCn1sc(Cl)c(Cl)c1=O | 30.6 µM (active) | 43.3 µM (active)
CCCCCC(C)O (configuration not stated) | inactive | inactive
CCCCN1CCCC[C@H]1C(=O)Nc1c(C)cccc1C | inactive | inactive
CC(=O)OC(C)(C)Cc1ccccc1 | inactive | inactive
COc1cc2nc(Cl)nc(N)c2cc1OC | inactive | inactive
COc1ccc(Cc2cnc(N)nc2N)cc1OC | inactive | inactive
CO/N=C(/C(=O)N[C@@H]1C(=O)N2C(C(=O)O)=C(Cn3nnc(C)n3)CS[C@H]12)c1csc(N)n1 | inactive | inactive
C[C@]12CCC(=O)C=C1CC[C@H]1[C@@H]3CC[C@](O)(C(=O)CO)[C@@]3(C)C[C@H](O)[C@@]12F | inactive | inactive
O=P(O)(O)OCC(O)CO (configuration not stated) | inactive | inactive
O=C(O)CCNC(=O)c1ccccc1 | inactive | inactive

From PubChem BioAssay (Tox21)
